Assay results published in PMC7819943, “Rice protein-binding microarrays: a tool to detect cis-acting elements near promoter regions in rice”.
In all, about 39,000 sequences were measured (“fluorescence intensity (a.u.)”: median about 4,300, highest 2% from about 39,000 on). The sample as a whole holds a higher share of the highest values than the screen did.

What follows are sequences tested against T1, OsSMF1 (Oryza sativa, UniProt Q6ZLB0 1-436) (assay: protein-binding microarray (RPBM); PBS, 2% BSA, 51.3 ng/ul salmon testes DNA, 50 uM zinc acetate, 200 nM TF, 25 C, 1 h; high values mean tight binding). Settings: protein: recombinant; tags: N-terminal polyhistidine and DsRed monomer fusion (pET32a); chain copies: 2; label: CyDye5-dUTP incorporated in the synthesized complementary strand; 3' TTTTT single-stranded linker to array surface; dsDNA, one strand shown.
T1 sequence: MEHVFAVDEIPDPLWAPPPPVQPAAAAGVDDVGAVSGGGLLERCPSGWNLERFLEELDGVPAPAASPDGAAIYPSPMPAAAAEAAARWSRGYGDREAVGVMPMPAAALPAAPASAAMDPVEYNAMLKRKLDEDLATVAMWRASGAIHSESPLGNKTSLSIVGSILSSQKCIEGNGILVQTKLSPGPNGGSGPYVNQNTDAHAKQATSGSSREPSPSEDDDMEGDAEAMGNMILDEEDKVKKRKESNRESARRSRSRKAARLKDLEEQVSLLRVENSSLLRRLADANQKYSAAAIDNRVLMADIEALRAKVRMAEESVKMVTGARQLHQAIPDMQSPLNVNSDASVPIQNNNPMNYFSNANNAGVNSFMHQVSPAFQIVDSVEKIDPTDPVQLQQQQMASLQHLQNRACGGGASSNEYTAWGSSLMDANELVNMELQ
Outline: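 Transcription factors, each fused N-terminally to a polyhistidine tag and DsRed, were expressed in E. coli BL21-CodonPlus and purified on Ni–NTA. A custom Agilent array was made double-stranded by primer extension with Cy5-dUTP and blocked with 2% BSA. It was incubated with 200 nM protein in PBS, 2% BSA, salmon testes DNA and 50 µM zinc acetate at 25 °C for 1 h, then washed. The binding signal is per-feature fluorescence intensity (arbitrary units) read on an Axon 4000B scanner.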
For “CACGCCAACGCCCAAGCCCACCAACCCAAGTTGAGTCGTGCGGAGTCACCTAGTGCAG”, the binding signal was 3360 fluorescence intensity (a.u.). For “ACCAAATGACATGACTCACTTAGATCCTAATAGGACATCCCGGAGTCACCTAGTGCAG”, the binding signal was 4400 fluorescence intensity (a.u.). In the case of “CCACGGGTTCTTCCTCGATGCCTTCTCCGGCGCCGTCCGGCGGAGTCACCTAGTGCAG”, the binding signal was 45300 fluorescence intensity (a.u.). With “CAAACTTCTAACCTTTTCATCACATCAAAACTTTTCTATACGGAGTCACCTAGTGCAG” the binding signal was 63600 fluorescence intensity (a.u.). For “TTCTCTACCAGCGGCAGCGGCGGCTGGTAGGGAGGAGGAGCGGAGTCACCTAGTGCAG”, the binding signal was 4860 fluorescence intensity (a.u.). “GGCCGCGTGCGTGTGTCCAAACCTTCTCCACGCATTTCCTCGGAGTCACCTAGTGCAG” was tested, and the binding signal was 4220 fluorescence intensity (a.u.). With “AAGAAAATCTCCTGTCTCAGTCTCCTCCGCTCCTTGCGCCCGGAGTCACCTAGTGCAG” the binding signal was 54400 fluorescence intensity (a.u.). With “TGGTACAAGGATTTGTCCTGTCAACATGGCAATCCTCTGCCGGAGTCACCTAGTGCAG” the binding signal was 3360 fluorescence intensity (a.u.). In the case of “TCAGGATGACTCGAAGTCGAATCCGCGTAATACGCTGGCGCGGAGTCACCTAGTGCAG”, the binding signal was 3370 fluorescence intensity (a.u.). For “CACTCCAGAACCAAACGTTTGATGACTCTCTGCTTTTGCGCGGAGTCACCTAGTGCAG”, the binding signal was 4570 fluorescence intensity (a.u.). For “GACGCGTACGCACGGTGGGACGCGGTGGTGGGGTGCTGGGCGGAGTCACCTAGTGCAG”, the binding signal was 3920 fluorescence intensity (a.u.). For “CTCTCTTCCTCTCTCTCTCCTCCGCGTAGGATTTAGCCTGCGGAGTCACCTAGTGCAG”, the binding signal was 3880 fluorescence intensity (a.u.). With “GTTGAATTCTGTGCGTGTAAGCAGACCTGCATTGCCGTCGCGGAGTCACCTAGTGCAG” the binding signal was 3170 fluorescence intensity (a.u.). For “TCCGGAGAGTTGACGCAGCGTCAACCGGGTCCGTCGTTCTCGGAGTCACCTAGTGCAG”, the binding signal was 3800 fluorescence intensity (a.u.). In the case of “CCCGCGGATCGATCGATCGCCGCCGCGCGCCTGGACGAGCCGGAGTCACCTAGTGCAG”, the binding signal was 3300 fluorescence intensity (a.u.). With “CTAGCTTTGAGGTGGAGGTGGTGGTGGAGGAGGAGGAGGACGGAGTCACCTAGTGCAG” the binding signal was 3340 fluorescence intensity (a.u.). In the case of “CGGGAGAGAGATCAGATGCGGCATGGCGTGGCCGTGGCGTCGGAGTCACCTAGTGCAG”, the binding signal was 3380 fluorescence intensity (a.u.). “AGAGGTACGTAAAATGACACATGTGCCTCTTCATACGCTCCGGAGTCACCTAGTGCAG” was tested, and the binding signal was 3150 fluorescence intensity (a.u.). For “GAAAGCTAGAAGAGAAATTGACCTGGATTGAGTTTTGTGCCGGAGTCACCTAGTGCAG”, the binding signal was 4170 fluorescence intensity (a.u.). In the case of “ATAGGAAGGGAAGCAACGGAGGAGGAGATCGGCTGGTGGTCGGAGTCACCTAGTGCAG”, the binding signal was 7740 fluorescence intensity (a.u.). In the case of “TCGCTGCCCTCCCGCCCGTTGGCCGAAGGGGAAGAAGGGGCGGAGTCACCTAGTGCAG”, the binding signal was 36900 fluorescence intensity (a.u.). In the case of “CGTACTCATCTCCTACACATCATCTCCAATTAATCTAATTCGGAGTCACCTAGTGCAG”, the binding signal was 3180 fluorescence intensity (a.u.). In the case of “CGTGTCCTAATCACCTTGCTTACGTGGCACTTGCCGATTCCGGAGTCACCTAGTGCAG”, the binding signal was 43900 fluorescence intensity (a.u.). With “TGCAACCACCACCACCACGTCCCAAACTCGCACGTTTCTCCGGAGTCACCTAGTGCAG” the binding signal was 4090 fluorescence intensity (a.u.). With “CACACCCTTACTGTAGCTATCACTGCACAAAGCCAAAACCCGGAGTCACCTAGTGCAG” the binding signal was 43600 fluorescence intensity (a.u.). “TGGCGCGACTGCTCGGGTCACCATAAATACGGGTAGGTGGCGGAGTCACCTAGTGCAG” was tested, and the binding signal was 3940 fluorescence intensity (a.u.). “ATCAGCAAGAATGCGAGGGAGACGGCGGAGAGCTCGGGAACGGAGTCACCTAGTGCAG” was tested, and the binding signal was 43000 fluorescence intensity (a.u.). With “GGTTGAAGTTAATACGTGCCAAATCTATAACTTTATTCCGCGGAGTCACCTAGTGCAG” the binding signal was 3300 fluorescence intensity (a.u.). For “CTTTTCACGGATCCTAATTTTGACAGGCAAAGAAAGAAAGCGGAGTCACCTAGTGCAG”, the binding signal was 41700 fluorescence intensity (a.u.). In the case of “TAGAGGCAAGCACGACCAATGAGGACATAGGGAATGGTTCCGGAGTCACCTAGTGCAG”, the binding signal was 9700 fluorescence intensity (a.u.). “CCTTAGACCTTCTGGATTACATCGTAAGCTGGCTTCTCCTCGGAGTCACCTAGTGCAG” was tested, and the binding signal was 3490 fluorescence intensity (a.u.). In the case of “CATTCCTCTCTTTCCCCTCATCCCTATAAATCCAACATTTCGGAGTCACCTAGTGCAG”, the binding signal was 3440 fluorescence intensity (a.u.). In the case of “TCGATTTACTGACAAAATTGTATCCCAAAACAATGGCTTACGGAGTCACCTAGTGCAG”, the binding signal was 33700 fluorescence intensity (a.u.). With “TCCCGCATGTGTTGTGTGATGTGTCTCGTCTCCGCCACCACGGAGTCACCTAGTGCAG” the binding signal was 7960 fluorescence intensity (a.u.). In the case of “CCTCAGGCCGCCTCTCGTGCTGTACACGTAGGATAGCTACCGGAGTCACCTAGTGCAG”, the binding signal was 46200 fluorescence intensity (a.u.). With “TTTCTTTTCAGACGATGACGTCACACCGTTCTTCATGTATCGGAGTCACCTAGTGCAG” the binding signal was 12300 fluorescence intensity (a.u.). “ATGAACTCATGCAACATTACTGGCTGATGCATCAACTTTACGGAGTCACCTAGTGCAG” was tested, and the binding signal was 3270 fluorescence intensity (a.u.). For “CCGTTACATTGTTCCAATTTTAATTAAACTTCCAATTTTACGGAGTCACCTAGTGCAG”, the binding signal was 30600 fluorescence intensity (a.u.). For “CTTGGTGGTTTTATAGGGTGGTTTCGCTGACGTGGCGTGGCGGAGTCACCTAGTGCAG”, the binding signal was 44600 fluorescence intensity (a.u.). With “ACGAGCCCACGAGGTTGATGACGACGAAGCCGAAGAGTTGCGGAGTCACCTAGTGCAG” the binding signal was 4660 fluorescence intensity (a.u.). With “GTTTTGACCCGGTTTTGGTCTACGTGGCGCTGAGTCAGCGCGGAGTCACCTAGTGCAG” the binding signal was 29900 fluorescence intensity (a.u.). With “AGAAGAGGTGATGTATAAAACATGTCACGATTTAATATCTCGGAGTCACCTAGTGCAG” the binding signal was 4070 fluorescence intensity (a.u.).
